Experimental findings from PubChem BioAssay (Tox21) are described below.

Values joined by “and” are separate entries in the source; they are usually repeats but may differ in a detail not shown here. Equal entries are not always repeated. Unmarked numbers belong to inactive results. Records with an inconclusive call do not appear. Active and inactive are the calls of the source. Calls follow the shape of the dose curve; as a rule, active = well fitted curve in the direction sought with a large enough effect in the repeat runs; inconclusive = weak or mixed curves; inactive = no such curve, though single readings can be large; an effect the other way counts as inactive or inconclusive.

Assay [1] in a line: Caspase-3/7 induction in CHO-K1 cells by small molecules, qHTS cell viability counter screen (AID 1346979). Also: potency is read from the fitted curve at half-maximal effect; nearly all actives have a fitted effect of over 35% in size. A digest of the protocol: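 Wild-type CHO-K1 cells (1,500/well) treated with compound after 5 h plating; after 16 h at 37C, viability read as CellTiter-Fluor fluorescence following 1 h reagent incubation, in the same wells as the caspase read.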
Background: qHTS replaces the single test concentration by a dilution series.

The nature of assay [2]: Caspase-3/7 induction in HepG2 cells by small molecules, qHTS cell viability counter screen (AID 1346981). Also: nearly all actives have a fitted effect of over 30% in size. Also: potency is read from the fitted curve at half-maximal effect. In a few lines:
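Counter screen for cytotoxicity: HepG2 exposed 16 hr to compounds, then CellTiter-Fluor viability signal (fluorescence, 1 hr reagent incubation).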

Assay [3] addresses Nuclear receptor subfamily 1 group I member 2 (Homo sapiens) (UniProt O75469). Description: Human pregnane X receptor (PXR) small molecule agonists, qHTS assay (AID 1346982). Also: nearly all actives have a fitted effect of over 35% in size. Also: potency is read from the fitted curve at half-maximal effect. As to activation: % is scaled to controls: 0 for no effect and ±100 for the full control effect. A digest of the protocol:
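Luminescence (ONE-Glo, 30 min RT) after 24 hr compound exposure of PXR-Luc HepG2 cells; cells rested 5 hr post-plating in 5% charcoal-stripped FBS medium.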

The target in assay [4] is Nuclear receptor subfamily 1 group I member 2 (Rattus norvegicus) (UniProt Q9R1A7). Description: Rat pregnane X receptor (rPXR) activation by small molecules, qHTS assay (AID 1346983). Also: % is scaled to controls: 0 for no effect and ±100 for the full control effect; nearly all actives have a fitted effect of over 20% in size. The conditions noted are these: rPXR luciferase reporter cells, One-Glo luminescence, 24 h; max activation: hits give high values. In a few lines: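 Cell-based rPXR activation assay: rPXR cells, 2,000 per well, rested 5hr at 37 C, then exposed to compounds in DMSO for 24 hr at 37 C. Luciferase activity read by One-Glo luminescence after 30 min at room temperature.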
Sequence of Nuclear receptor subfamily 1 group I member 2 (Rattus norvegicus) (Q9R1A7 whole entry, looked up): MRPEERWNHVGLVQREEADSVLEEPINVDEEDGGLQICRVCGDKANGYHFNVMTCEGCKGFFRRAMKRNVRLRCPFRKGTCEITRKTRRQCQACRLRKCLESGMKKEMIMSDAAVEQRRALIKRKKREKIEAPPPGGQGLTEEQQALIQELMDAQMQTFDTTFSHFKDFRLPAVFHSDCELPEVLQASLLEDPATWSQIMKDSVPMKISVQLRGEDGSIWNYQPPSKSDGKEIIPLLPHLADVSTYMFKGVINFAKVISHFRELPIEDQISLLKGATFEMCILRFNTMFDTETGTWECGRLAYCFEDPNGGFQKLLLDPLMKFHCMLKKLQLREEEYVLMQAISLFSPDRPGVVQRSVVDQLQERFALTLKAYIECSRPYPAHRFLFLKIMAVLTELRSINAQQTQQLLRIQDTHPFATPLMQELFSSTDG

The target in assay [5] is Cytochrome P450 2D6 (Homo sapiens) (UniProt P10635). Description: Cytochrome P450 Family 2 Subfamily D Member 6 (CYP2D6) small molecule antagonists: luciferase reporter qHTS assay (AID 1671196). Also: nearly all actives have a fitted effect of over 50% in size. Also: potency is read from the fitted curve at half-maximal effect. In a few lines:
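Inhibition of CYP2D6 was gauged by loss of luminescence, since light produced tracks the luciferin generated from a proluciferin substrate. A 10 min room-temperature preincubation preceded 1 h NADPH-supported turnover.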
For orientation: A reporter such as luciferase makes a cellular process visible.

In assay [6] the target is Cytochrome P450 2C9 (Homo sapiens) (UniProt P11712). Description: Cytochrome P450 Family 2 Subfamily C Member 9 (CYP2C9) small molecule antagonists: luciferase reporter qHTS assay (AID 1671198). Also: nearly all actives have a fitted effect of over 50% in size. Also: potency is read from the fitted curve at half-maximal effect. In a few lines:
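P450-Glo proluciferin substrate with CYP2C9 enzyme; 10 min RT preincubation, then NADPH regeneration 1 h at 37C; luciferin detection reagent 20 min RT, luminescence in relative luminescence units.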

Assay [7] deals with Cytochrome P450 1A2 (Homo sapiens) (UniProt P05177). The assay can be described thus: Cytochrome P450 Family 1 Subfamily A Member 2 (CYP1A2) small molecule antagonists: luciferase reporter qHTS assay (AID 1671199). Also: nearly all actives have a fitted effect of over 50% in size. Also: potency is read from the fitted curve at half-maximal effect. In a few lines: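 Signal from luciferin formed by CYP1A2 from a proluciferin substrate is read as luminescence, expressed in relative luminescence units. Compounds sit with enzyme 10 min, NADPH-driven reaction runs 1 h, all at room temperature.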
Sequence of Cytochrome P450 1A2 (Homo sapiens) (P05177 whole entry, looked up): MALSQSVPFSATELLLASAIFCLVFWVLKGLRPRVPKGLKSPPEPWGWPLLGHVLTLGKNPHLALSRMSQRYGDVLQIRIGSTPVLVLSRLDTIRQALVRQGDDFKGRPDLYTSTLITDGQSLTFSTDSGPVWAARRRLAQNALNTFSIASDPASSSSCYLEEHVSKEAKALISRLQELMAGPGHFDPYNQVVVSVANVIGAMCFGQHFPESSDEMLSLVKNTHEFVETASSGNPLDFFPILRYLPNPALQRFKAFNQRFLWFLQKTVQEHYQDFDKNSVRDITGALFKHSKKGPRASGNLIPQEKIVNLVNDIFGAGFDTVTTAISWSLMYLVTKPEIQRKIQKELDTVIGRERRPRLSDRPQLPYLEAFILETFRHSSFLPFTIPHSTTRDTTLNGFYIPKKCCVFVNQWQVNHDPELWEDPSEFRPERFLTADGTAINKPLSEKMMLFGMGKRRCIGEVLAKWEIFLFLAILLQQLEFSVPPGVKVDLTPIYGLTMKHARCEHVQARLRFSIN

Assay [8] addresses Voltage-gated inwardly rectifying potassium channel KCNH2 (Homo sapiens) (UniProt Q12809). The assay can be described thus: Human Ether-a-go-go-Related Gene (hERG) channel small molecule antagonists: fluorescence cell-based qHTS assay (AID 1671200). Also: nearly all actives have a fitted effect of over 50% in size. Also: potency is read from the fitted curve at half-maximal effect. In a few lines:
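hERG-U2OS cells plated overnight at 37 C, loaded with FluxOR II dye 1 h at RT in dark; after 10 min, thallium stimulus added. Fluorescence (480/540 nm) read kinetically for 2 min at 1 s intervals.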
(Block of hERG is tested as a sign of cardiac risk.)

Assay [9] can be described thus: Caspase-3/7 induction in CHO-K1 cells by small molecules, qHTS assay (AID 1346980). Also: nearly all actives have a fitted effect of over 15% in size. Also: potency is read from the fitted curve at half-maximal effect. In a few lines:
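Wild-type CHO-K1 cells exposed to compounds for 17hr at 37 C, 5% CO2. Caspase-3/7 activity then measured by Caspase-Glo 3/7 luminescence after 30min at room temperature.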

For assay [10], the target named is Cytochrome P450 3A4 (Homo sapiens) (UniProt P08684). The assay can be described thus: Cytochrome P450 Family 3 Subfamily A Member 4 (CYP3A4) small molecule antagonists: luciferase reporter qHTS assay (AID 1671201). Also: nearly all actives have a fitted effect of over 50% in size. Also: potency is read from the fitted curve at half-maximal effect. In a few lines:
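P450-Glo CYP3A4 luminescent assay: compounds preincubated 10 min at room temperature with enzyme and proluciferin substrate, NADPH regeneration added, 1 h room-temperature reaction, stopped with luciferin detection reagent; luminescence read after 20 min. Ketoconazole positive control.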

For assay [11], the target named is Cytochrome P450 2C19 (Homo sapiens) (UniProt P33261). Description: Cytochrome P450 Family 2 Subfamily C Member 19 (CYP2C19) small molecule antagonists: luciferase reporter qHTS assay (AID 1671197). Also: nearly all actives have a fitted effect of over 65% in size. Also: potency is read from the fitted curve at half-maximal effect. A digest of the protocol:
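P450-Glo CYP2C19 screening system; proluciferin substrate; DMSO compound stocks; 10 min RT preincubation; NADPH regeneration, 1 h at 37C; luciferin detection reagent, 20 min RT; luminescence as RLU.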

Assay [12] has as its target Nuclear receptor subfamily 1 group I member 2 (Homo sapiens) (UniProt O75469). The assay can be described thus: CYP3A4 induction through human pregnane X receptor (PXR) by small molecules, qHTS assay (AID 1346984). Also: % is scaled to controls: 0 for no effect and ±100 for the full control effect; nearly all actives have a fitted effect of over 40% in size. In a few lines: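 DPX-2 reporter cells; 24h cpd, 37C; Luciferin-IPA 3uM final x3h; One-Glo 30 min RT; lumi read.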

Sequence of Cytochrome P450 2D6 (Homo sapiens) (P10635 whole entry, looked up): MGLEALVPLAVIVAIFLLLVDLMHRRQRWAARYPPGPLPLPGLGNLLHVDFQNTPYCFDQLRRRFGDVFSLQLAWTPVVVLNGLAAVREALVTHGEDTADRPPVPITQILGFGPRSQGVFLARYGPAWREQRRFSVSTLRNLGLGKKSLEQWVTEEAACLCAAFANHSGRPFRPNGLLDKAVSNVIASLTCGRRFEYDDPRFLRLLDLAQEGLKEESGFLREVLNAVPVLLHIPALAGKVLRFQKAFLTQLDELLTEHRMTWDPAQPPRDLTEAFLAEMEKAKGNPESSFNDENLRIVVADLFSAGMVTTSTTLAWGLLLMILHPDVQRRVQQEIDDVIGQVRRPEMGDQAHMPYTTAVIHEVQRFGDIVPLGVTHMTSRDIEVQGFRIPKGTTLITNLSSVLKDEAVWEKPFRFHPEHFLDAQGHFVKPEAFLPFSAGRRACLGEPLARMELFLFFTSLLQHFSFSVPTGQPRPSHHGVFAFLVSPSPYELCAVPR
Sequence of Cytochrome P450 3A4 (Homo sapiens) (P08684 whole entry, looked up): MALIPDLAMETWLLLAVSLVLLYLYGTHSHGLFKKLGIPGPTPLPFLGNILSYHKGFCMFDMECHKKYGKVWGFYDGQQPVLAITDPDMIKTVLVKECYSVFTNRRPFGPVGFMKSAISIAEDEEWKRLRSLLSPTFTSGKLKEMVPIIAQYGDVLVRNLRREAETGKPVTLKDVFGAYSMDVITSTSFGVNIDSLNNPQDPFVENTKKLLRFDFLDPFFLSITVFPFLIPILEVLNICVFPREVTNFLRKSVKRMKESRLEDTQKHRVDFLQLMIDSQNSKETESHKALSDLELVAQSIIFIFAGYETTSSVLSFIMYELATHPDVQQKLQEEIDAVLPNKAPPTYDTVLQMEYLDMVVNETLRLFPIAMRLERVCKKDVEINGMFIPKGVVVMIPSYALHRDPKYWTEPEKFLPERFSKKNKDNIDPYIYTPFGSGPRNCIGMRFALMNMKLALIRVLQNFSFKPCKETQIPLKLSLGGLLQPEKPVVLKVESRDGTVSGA
Sequence of Cytochrome P450 2C19 (Homo sapiens) (P33261 whole entry, looked up): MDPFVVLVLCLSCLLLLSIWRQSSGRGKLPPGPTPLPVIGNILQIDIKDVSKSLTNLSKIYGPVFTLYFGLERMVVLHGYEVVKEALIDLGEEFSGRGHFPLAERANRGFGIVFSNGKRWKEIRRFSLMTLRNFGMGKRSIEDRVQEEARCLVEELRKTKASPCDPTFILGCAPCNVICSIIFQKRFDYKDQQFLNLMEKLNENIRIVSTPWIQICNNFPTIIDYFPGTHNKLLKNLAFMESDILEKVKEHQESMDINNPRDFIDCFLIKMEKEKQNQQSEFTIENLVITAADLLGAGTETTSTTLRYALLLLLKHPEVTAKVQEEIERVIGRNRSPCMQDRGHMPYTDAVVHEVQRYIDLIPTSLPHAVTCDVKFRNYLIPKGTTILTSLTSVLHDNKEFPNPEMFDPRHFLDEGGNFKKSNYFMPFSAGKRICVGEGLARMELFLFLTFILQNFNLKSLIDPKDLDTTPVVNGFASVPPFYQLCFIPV
Sequence of Voltage-gated inwardly rectifying potassium channel KCNH2 (Homo sapiens) (Q12809 whole entry, looked up): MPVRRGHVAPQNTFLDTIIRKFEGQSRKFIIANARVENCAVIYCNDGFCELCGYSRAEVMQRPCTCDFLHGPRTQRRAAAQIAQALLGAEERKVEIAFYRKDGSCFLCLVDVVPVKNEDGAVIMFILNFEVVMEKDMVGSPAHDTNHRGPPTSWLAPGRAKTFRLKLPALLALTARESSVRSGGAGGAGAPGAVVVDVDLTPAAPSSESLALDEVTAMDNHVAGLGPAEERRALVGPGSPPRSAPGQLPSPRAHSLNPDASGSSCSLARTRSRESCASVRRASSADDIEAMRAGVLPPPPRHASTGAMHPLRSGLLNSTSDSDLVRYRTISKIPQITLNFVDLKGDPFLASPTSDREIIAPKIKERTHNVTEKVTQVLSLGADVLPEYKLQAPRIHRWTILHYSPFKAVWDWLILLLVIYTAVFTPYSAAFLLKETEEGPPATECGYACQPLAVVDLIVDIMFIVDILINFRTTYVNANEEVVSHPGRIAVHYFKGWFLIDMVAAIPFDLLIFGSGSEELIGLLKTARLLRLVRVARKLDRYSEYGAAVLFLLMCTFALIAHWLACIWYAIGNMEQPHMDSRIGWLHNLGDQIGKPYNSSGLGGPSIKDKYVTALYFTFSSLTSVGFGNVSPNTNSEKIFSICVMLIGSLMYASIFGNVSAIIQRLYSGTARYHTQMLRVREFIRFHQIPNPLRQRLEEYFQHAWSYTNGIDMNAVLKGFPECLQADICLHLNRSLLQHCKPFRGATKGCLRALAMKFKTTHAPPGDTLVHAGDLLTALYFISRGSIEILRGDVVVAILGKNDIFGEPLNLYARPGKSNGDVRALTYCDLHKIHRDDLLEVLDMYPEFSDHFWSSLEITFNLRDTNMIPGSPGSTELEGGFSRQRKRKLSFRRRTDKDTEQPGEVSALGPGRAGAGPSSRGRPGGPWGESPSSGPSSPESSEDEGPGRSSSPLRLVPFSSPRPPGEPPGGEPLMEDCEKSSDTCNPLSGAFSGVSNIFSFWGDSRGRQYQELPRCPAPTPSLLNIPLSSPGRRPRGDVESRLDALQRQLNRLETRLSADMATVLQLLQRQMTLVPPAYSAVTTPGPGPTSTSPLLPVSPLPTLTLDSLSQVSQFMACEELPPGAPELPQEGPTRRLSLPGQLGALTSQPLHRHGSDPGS
Sequence of Nuclear receptor subfamily 1 group I member 2 (Homo sapiens) (O75469 whole entry, looked up): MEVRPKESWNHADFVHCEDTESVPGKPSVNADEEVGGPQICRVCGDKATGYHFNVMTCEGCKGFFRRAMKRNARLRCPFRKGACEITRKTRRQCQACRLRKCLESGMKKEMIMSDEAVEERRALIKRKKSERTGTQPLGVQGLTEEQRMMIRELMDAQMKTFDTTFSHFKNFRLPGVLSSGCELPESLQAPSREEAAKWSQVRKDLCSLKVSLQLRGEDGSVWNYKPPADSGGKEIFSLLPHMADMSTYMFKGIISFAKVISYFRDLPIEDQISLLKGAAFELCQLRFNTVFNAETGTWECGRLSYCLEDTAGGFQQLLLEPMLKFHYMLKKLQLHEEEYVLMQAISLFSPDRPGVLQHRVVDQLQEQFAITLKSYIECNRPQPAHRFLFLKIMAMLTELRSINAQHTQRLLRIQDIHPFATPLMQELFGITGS
Sequence of Cytochrome P450 2C9 (Homo sapiens) (P11712 whole entry, looked up): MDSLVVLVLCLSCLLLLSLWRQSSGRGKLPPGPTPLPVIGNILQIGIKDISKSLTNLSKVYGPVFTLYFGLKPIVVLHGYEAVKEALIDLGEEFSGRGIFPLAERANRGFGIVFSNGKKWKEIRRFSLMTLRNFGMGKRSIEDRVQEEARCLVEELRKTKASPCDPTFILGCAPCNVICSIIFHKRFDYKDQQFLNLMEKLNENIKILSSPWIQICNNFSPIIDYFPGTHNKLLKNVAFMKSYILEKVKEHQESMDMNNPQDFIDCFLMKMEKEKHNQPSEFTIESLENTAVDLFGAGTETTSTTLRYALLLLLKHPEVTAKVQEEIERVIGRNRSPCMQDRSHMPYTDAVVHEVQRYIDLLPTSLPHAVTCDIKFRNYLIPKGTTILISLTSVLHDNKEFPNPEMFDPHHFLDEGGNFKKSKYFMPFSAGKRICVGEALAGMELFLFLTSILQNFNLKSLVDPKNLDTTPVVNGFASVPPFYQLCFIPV

As for `OCCN1CCN(CC/C=C2/c3ccccc3Sc3ccc(C(F)(F)F)cc32)CC1`, the Potency in assay [1] was 29.8 µM (active); in assay [2] it was 33.5 µM (active); in assay [5], 6.92 µM (active); in assay [7], 19.5 µM (active); in assay [8] it was 2.13 µM (active). In addition, the Potency entry in assay [3] and in assay [6] was “inactive” throughout. The max activation in assay [4] was -7.9%.

Take `O=C(c1ccc(O)cc1O)c1ccc(O)cc1O`: the Potency entry in [9], in assay [2], in [6] and in [8] was “inactive” each time. Further, the Potency in [3] was 61.2 µM (active) and 43.3 µM (active); in assay [5], 7.98 µM (active) and 11.2 µM (active); in assay [7], 12.6 µM (active) and 11.2 µM (active); in assay [10], 5.03 µM (active) and 8.94 µM (active).

Turning to `Fc1ccc([C@@H]2CCNC[C@H]2COc2ccc3c(c2)OCO3)cc1`, the Potency entry in [9], in [3], in assay [11] and in assay [6] was “inactive” throughout. In addition, in assay [7], the Potency is 12.9 µM (active).

With `CCCC(C)c1ccccc1O` (configuration not stated), the Potency result in [9], in assay [3], in [5], in [11], in assay [8] and in assay [10] was “inactive” throughout. Besides, the Potency in [6] is 35.6 µM (active).

Turning to `C[C@@H](NCCCc1cccc(C(F)(F)F)c1)c1cccc2ccccc12`, the Potency entry in [12] and in assay [6] was “inactive” in each case. Moreover, the Potency in [5] is 0.0389 µM (active); in assay [11], 8.71 µM (active); in [8], 10.7 µM (active).

For the molecule `CCCN(CCC)C(=O)C(CCC(=O)OCCCN1CCN(CCOC(=O)Cc2c(C)n(C(=O)c3ccc(Cl)cc3)c3ccc(OC)cc23)CC1)NC(=O)c1ccccc1` (configuration not stated), the Potency result in assay [9] is “inactive”. Also, the Potency in assay [3] was 10.6 µM (active); in assay [5], 27.5 µM (active); in [6] it was 4.9 µM (active); in [8], 0.301 µM (active).

Regarding `CC1(C)CCC(C)(C)c2cc(C(=O)Nc3ccc(C(=O)O)cc3)ccc21`, the Potency in [1] is 48.6 µM (active); in assay [6], 71 µM (active). The Potency entry in assay [3], in assay [5], in assay [11], in [7] and in assay [10] was “inactive” in each case.

With `CCN(C(=O)c1cc(C)cc(OC[C@H](C)Nc2ccncc2)c1)C(C)C`, the Potency result in assay [9] and in [7] was “inactive” in each case. For the same molecule, the Potency was 17 µM (active) in assay [3], 22.2 µM (active) in assay [5], 7.02 µM (active) in assay [6] and 0.992 µM (active) in assay [10].

In the case of `O=CC=C(c1ccccc1)c1ccccc1`, the Potency in assay [1] was 54.9 µM (active); in assay [3], 69.1 µM (active); in assay [11], 18 µM (active); in [6], 20.2 µM (active); in assay [7] it was 20.2 µM (active); in assay [8] it was 39.2 µM (active). In assay [10], the Potency result was “inactive”.

Turning to `CCc1cc(SCc2sc(-c3ccc(C(F)(F)F)cc3)nc2CN2CCN(c3ccc(OC)cc3)CC2)ccc1OCC(=O)O`, the Potency in assay [1] is 24.3 µM (active); in assay [2], 24.3 µM (active); in assay [3], 48.6 µM (active); in assay [6] it was 20 µM (active); in [10], 11.2 µM (active). The Potency result in [5] and in assay [7] was “inactive” in each case.

For `C/C=C1/C(=O)C[C@H]2[C@@H]3CCC4=CC(=O)CC[C@]4(C)[C@H]3CC[C@]12C`, the Potency entry in [9], in assay [5] and in [10] was “inactive” in each case. In addition, the Potency in assay [11] was 3.98 µM (active); in assay [6], 31.6 µM (active); in assay [7], 39.8 µM (active).

As to `CCCN(CCC)c1c([N+](=O)[O-])cc(C(F)(F)F)c(N)c1[N+](=O)[O-]`, the Potency in assay [9] is 54.3 µM (active); in [3], 4.84 µM (active); in [11], 2 µM (active); in assay [6] it was 20 µM (active); in [7], 2 µM (active); in assay [10], 12.6 µM (active).
